About 530 (0.24%) of roughly 220,000 compounds were called active. This excerpt belongs to a sample that is enriched for actives. Results with a measured potency or affinity are listed apart. Unmarked numbers belong to inactive results. Cut-off read from the data, not from the text of the source: active = inhibition above about 13%; inconclusive = no clear call, values can overlap the other calls; inactive = below that.
What follows are molecules tested against Bifunctional protein GlmU (Mycobacterium tuberculosis (strain ATCC 25618 / H37Rv)) (UniProt P9WMN3) (assay: inhibition of mycobacterial GlmU enzyme – biochemical, glucosamine-1-phosphate acetyltransferase (AID 1376;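 note: 0% = complete reaction with vehicle and 100% = reaction without substrate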)). Details: M. tuberculosis GlmU acetyltransferase enzyme assay; stronger effect = higher value;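 tested at 30 µM in the primary screen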.
Sequence of Bifunctional protein GlmU (Mycobacterium tuberculosis (strain ATCC 25618 / H37Rv)) (P9WMN3 whole entry, looked up): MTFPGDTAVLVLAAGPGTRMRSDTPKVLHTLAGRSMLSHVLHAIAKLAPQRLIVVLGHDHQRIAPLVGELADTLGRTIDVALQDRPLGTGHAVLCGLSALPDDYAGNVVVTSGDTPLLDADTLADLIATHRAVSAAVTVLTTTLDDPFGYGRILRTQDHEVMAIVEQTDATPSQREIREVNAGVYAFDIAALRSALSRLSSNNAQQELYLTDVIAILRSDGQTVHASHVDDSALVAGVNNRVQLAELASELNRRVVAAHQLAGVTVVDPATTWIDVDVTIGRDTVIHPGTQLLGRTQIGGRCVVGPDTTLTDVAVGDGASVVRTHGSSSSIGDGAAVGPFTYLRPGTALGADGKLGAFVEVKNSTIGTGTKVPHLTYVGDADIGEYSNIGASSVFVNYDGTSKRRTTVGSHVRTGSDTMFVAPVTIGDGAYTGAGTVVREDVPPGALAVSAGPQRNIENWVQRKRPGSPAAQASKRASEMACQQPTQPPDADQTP

Compound | inhibition
CC(C)C1Nc2ccc(C(=O)O)cc2C2C=CCC21 (stereo not drawn) | 5.77%
C=CCn1c(Sc2ncc([N+](=O)[O-])s2)n[nH]c1=O | 7.87%
Cc1ccc(-c2nnn(CC(=O)N(Cc3ccco3)C(C(=O)NC(C)(C)C)c3ccncc3)n2)o1 (stereo not drawn) | 6.52%
Oc1ccc(NCc2ccccc2OCc2ccccc2F)cc1 | 1.2%
CCNC(=O)CCS(=O)(=O)c1ccc2ccccc2c1 | 5.84%
Cc1ccc(NC(=S)N2CCCCC2CO)cc1C (stereo not drawn) | -3.71%
Clc1cccc(/C=N/Nc2ncnc3ccccc23)c1 | 14.7% (active)
O=C(NC1CCCCC1)c1cc(Cl)nc2ccccc12 | 1.21%
COc1ccc(Nc2nnc(SCc3cc([N+](=O)[O-])cc4c3OCOC4)s2)cc1 | -5.67%
Cc1ccc(/C=N\NC(=O)C2CC(=O)N(c3ccccc3)C2)o1 (stereo not drawn) | 3.39%
Cc1c(Nc2cc(N3CCOCC3)c3nonc3c2[N+](=O)[O-])c(=O)n(-c2ccccc2)n1C | -3.88%
O=C(O)c1cccc2c1NC(c1cccc([N+](=O)[O-])c1)C1CC(Sc3ccccc3[N+](=O)[O-])C(Cl)C21 (stereo not drawn) | 7.9%
CCOC(=O)C1Nc2c(F)cc(C)cc2C2C=CCC12 (stereo not drawn) | 3.49%
Cc1cccc(NC(=O)Cn2cnc3c(oc4ccccc43)c2=O)c1C | 3.4%
Cc1cc(NC(=O)CSC2=Nc3ccccc3C3=NC(Cc4ccccc4)C(=O)N23)n[nH]1 (stereo not drawn) | -1.18%
O=C1NN(c2ccccc2)C(=O)/C1=C/c1ccc(Sc2ccc(Cl)cc2)o1 | 4.82%
CC(C)OC(=O)c1cccc(C(=O)Nc2cccc(NC(=O)c3cccc(C(=O)OC(C)C)n3)n2)n1 | 2.69%
CCN1CCN(C(=O)C23CCC(C)(C(=O)C2Br)C3(C)C)CC1 (stereo not drawn) | 5.77%
OCCC1CN(CC(c2ccccc2)c2ccccc2)CCN1C1CCCC1 (stereo not drawn) | -0.28%
NC(=O)C1(N2CCCCC2)CCN(C(=S)Nc2cc(F)cc(F)c2)CC1 | 3.46%
CCC(c1c(C)[nH]oc1=O)c1c(C)[nH]oc1=O | 13.4% (active)
CCCNC(=O)c1ccc(CNc2c(N3CCC(C(=O)OCC)CC3)c(=O)c2=O)cc1 | -8.96%
CCC(=O)OCCNc1cc(Sc2nc3ccccc3[nH]2)c2nonc2c1[N+](=O)[O-] | 10.6%
COc1ccc(C2C(C(C)=O)=C(O)C(=O)N2c2cccnc2)cc1OC (stereo not drawn) | 1.89%
COc1ccccc1C(=O)NCc1n[nH]c(=S)n1Cc1ccccc1 | 0.36%

Compound | inhibition
Cc1c(C)n(C(=O)CSc2ncn[nH]2)c2ccccc12 | 1.07%
COCc1cc(C)nc(SCC(=O)Nc2cccc3cccnc23)c1C#N | 15.1% (active)
CCN(CC)C(=O)CSc1nc2ccccc2c(=O)n1CC | -0.44%
COc1cccc(N=Nc2c(=O)[nH]n3c(=O)c4c([nH]c23)CCC4)c1 | 5.17%
O=C(O)c1ccc2c(c1)C(=O)/C(=C\c1ccco1)C2=O | 17.2% (active)
CCn1c(C)cc(/C=C2/SC(=S)NC2=O)c1C | 1.44%
Cc1ccc(Sc2cc(C(F)(F)F)nc(N(C)C)n2)cc1 | -0.68%
Cc1sc2nc(SCc3ccccc3)n(Cc3ccco3)c(=O)c2c1C | -1.04%
O=C1CC2(CCCCC2)Oc2ccc(Cl)cc21 | -3.86%
O=C(/C=C/c1ccc2ccccc2n1)N1CCN(S(=O)(=O)c2ccccc2F)CC1 | -1.23%
CC(C(=O)Nc1ccc(S(=O)(=O)N2CCCCC2)cc1)N1CCN(c2ccccn2)CC1 (stereo not drawn) | 0.72%
O=c1oc2ccccc2c(Nc2ccccc2)c1[N+](=O)[O-] | 0.42%
O=C(NCc1ccc(F)cc1)C1CCCN(c2nc3ccsc3c(=O)s2)C1 (stereo not drawn) | 2.37%
C=CCN(CC=C)C(=O)Nc1cc(Cl)ccc1OC | 6.87%
COc1cc(C(=O)O/N=C(\N)c2ccccn2)cc(OC)c1OC | 13.3% (active)
Cc1nn(CC(=O)Nc2sc3c(c2C#N)CCC(C(C)(C)C)C3)c(C)c1[N+](=O)[O-] (stereo not drawn) | 14.3% (active)
COc1ccc(O)c(/C=N/Nc2nc3ccccc3[nH]2)c1 | 1.12%
O=C1S/C(=C\C=C\c2ccco2)C(=O)N1c1ccc(O)cc1 | 11.9%
O=C(Nc1nnc(-c2ccccc2)o1)NC1CCCCC1 | 0.77%
O=C1[C@H]2[C@H](C=CC[C@H]2C(=O)N2CCN(c3ccccc3)CC2)CCN1Cc1ccc(Cl)c(Cl)c1 | 0.58%
CCn1c(-c2ccc(N(C)C)cc2)nc2ccccc21 | 13.3% (active)
C=CCOc1ccc(Br)cc1/C=C1/SC(=Nc2ccc(C(=O)O)cc2)NC1=O | 15.9% (active)
O=c1/c(=C/c2ccc(O)c([N+](=O)[O-])c2)sc2nc3ccccc3n12 | 8.42%
Cc1cccc(Cn2cccc2/C=C2/C(=N)N3C=CSC3=NC2=O)c1 | -1.25%
O=C1Nc2ccccc2/C1=N\N=C\c1ccc(O)c(O)c1 | 15% (active)

Compound | inhibition
COc1cccc(C(=O)Cn2c(=N)n(C)c3ccccc32)c1 | 13% (active)
O=C(O)c1cc(N=Nc2c(O)ccc3ccccc23)cc(C(=O)O)c1 | 25.6% (active)
CC(C)Oc1ccc(C2NC(=O)NC2=O)cc1 (stereo not drawn) | 14.6% (active)
CC1CCN(c2nnc(-c3ccccc3)c3ccccc23)CC1 | 0.97%
CN(CC(=O)NCCc1ccc(Cl)cc1)S(=O)(=O)c1ccc2c(c1)c(=O)n(C)c(=O)n2C | -0.75%
Cc1cc(NC(=O)C2CCCCC2C(=O)O)no1 (stereo not drawn) | -2.61%
CCOc1ccc(NC(=O)Nc2cc(C(C)C)c(O)cc2C)cc1 | 1.34%
O=[N+]([O-])c1cccc(/C=N/Nc2ccccn2)c1 | 0.69%
N#CC(c1nc2ccccc2nc1OCCO)S(=O)(=O)c1ccccc1 (stereo not drawn) | 12.9% (active)
CCn1c(-c2csc(C(C)C)c2)n[nH]c1=S | 14.3% (active)
COC(=O)c1cc(OC)cc(O)c1C(=O)c1c(O)cc(C)cc1O | 1.11%
CC(=O)NC1(C(F)(F)F)C(=O)Nc2c1c(=O)[nH]c(=O)n2CCc1ccccc1 (stereo not drawn) | 1.88%
N#Cc1c(-n2cccc2)cccc1-n1cccc1 | 9.31%
COc1cc(/C=C(\C#N)c2nc3ccccc3s2)cc([N+](=O)[O-])c1O | 6.33%
Cc1cccc(OCc2nnc(SCc3cc(=O)n4cc(Br)ccc4n3)o2)c1 | 7.11%
O=C(CSc1nnc(Cc2cccs2)n1-c1ccc(Cl)cc1)NCc1ccc2c(c1)OCO2 | 12.9% (active)
CC(C)(C)C(=O)COC(=O)c1cccc(NC(=O)c2ccco2)c1 | 3.57%
CCCNC(=S)Nc1ccc(CC(=O)OC)cc1 | -4.55%
COc1ccc(-n2c(C)cc(/C=C/c3nc(O)c([N+](=O)[O-])c(=O)[nH]3)c2C)cc1 | 10%
CCCCSc1nc(CCC)cc(=O)[nH]1 | 3.53%
Cc1cc(C)n(CCc2nc(-c3ccc(C(C)(C)C)cc3)cs2)n1 | -7.47%
COc1cc(N(C(=O)Cc2cccs2)C(C(=O)NC2CCCCC2)c2cccc(OC)c2OC)ccc1-n1cnnn1 (stereo not drawn) | -6.93%
CCc1nc2ccccc2[nH]1 | -1.65%
COc1ccc(NC(=O)C(CCS(C)(=O)=O)NC(C)=O)cc1 (stereo not drawn) | 18.3% (active)
COc1cc(/C=C2\CC/C(=C\c3cc(OC)c(OC)c(OC)c3)C2=O)cc(OC)c1OC | -2%

Compound | inhibition
CCCCC(=O)c1c(O)c2ccccc2oc1=O | 0.58%
CCOC(=O)C1=C(C)Nc2nc3ccccc3n2C1c1ccc(O)cc1 (stereo not drawn) | 6.95%
Cc1ccccc1NC(=O)Cn1nc(-c2ccccc2)nc1-c1ccccc1 | 1.21%
O=C(O)C1Nc2c(O)cccc2C2C=CCC12 (stereo not drawn) | 33.7% (active)
CCOC(=O)C1CCN(c2cc(C)nc3cc(-c4cccc(F)c4)nn23)CC1 | 0.46%
O=C(/C=C/NNC(=O)c1cccc(Br)c1)c1cccc(Br)c1 | 12.9% (active)
CCCCNc1ccc(C(=O)O)cc1 | -0.8%
Cc1ccc(C(C)C)cc1NC(=O)Nc1ccc([N+](=O)[O-])cc1 | -2.4%
CC1=C(C(=O)OCc2ccccc2)C(c2ccsc2)NC(=O)N1C (stereo not drawn) | 0.99%
COc1ccc(OCc2nnc(SCC(=O)NNC(=O)c3ccc(C)cc3)n2C)cc1 | 0.34%
CCC(=O)Nc1ccc(Oc2ccc3c(c2)C(=O)N(c2ccc(O)cc2)C3=O)cc1 | 2.87%
CCC(C)OC(=O)C[N+](C)(C)CCOC1CC2CCC1(C)C2(C)C (stereo not drawn) | -2.89%
CS(=O)(=O)N(CC(=O)Nc1cccc(F)c1)c1cccc([N+](=O)[O-])c1 | 2.56%
O=C1CSC(=Nc2cccc(Cl)c2Cl)N1Cc1cccnc1 | 1.06%
S=c1[nH]nc(-c2ccccc2)n1/N=C/C=C/c1ccco1 | 6.1%
O=C(O)C[C@@H]1C(=O)O[C@@H]2C(COC(=O)c3cc(O)c(O)c(O)c3)O[C@@H](OC(=O)c3cc(O)c(O)c(O)c3)[C@@H](OC(=O)c3cc(O)c(O)c4c3[C@H]1[C@H](O)C(=O)O4)[C@H]2OC(=O)c1cc(O)c(O)c(O)c1 (stereo partly drawn) | 67.3% (active)
Cc1c(Cl)cccc1-n1c(SCC(=O)N2CCC(C(=O)O)CC2)nnc1-c1ccncc1 | -2.06%
Cc1nc2ccccc2cc1C(=O)N/N=C/c1cccc([N+](=O)[O-])c1 | 1.15%
O=C(CSc1nnc(Cc2cccs2)n1-c1ccccc1)NCc1ccc2c(c1)OCO2 | 5.29%
COc1ccc(/C=N/Nc2nc3ccccc3s2)cc1O | -3.48%
N#CCCn1cc(C(=O)Nc2ccccc2Br)c(-c2cc3ccccc3o2)n1 | -0.21%
CN(C)c1ncc(S(=O)(=O)c2ccccc2)c(-c2ccccc2Cl)n1 | 13.9% (active)
O=C(CSc1ccccc1C(=O)O)NCC1CCCCC1 | -4.3%

— PubChem BioAssay AID1376 (SRMLSC, 2008)
